The panel holds about 79,000 compounds, 15% with a hit somewhere; the sample as a whole holds those more often. A number with no mark means an inactive call. Activity calls are given as the source filed them. No stated cut-off is given here; in the data, active means growth inhibition above about 70%; inactive means the rest. Where a SMILES comes first, the peptide text is derived from it. [ ]: non-standard residue; d: D form. The star is where a group is joined. ξ: configuration not given here. NMeY = CN[C@@H](Cc1ccc(O)cc1)C(=O)O; Cbz = O=C(OCc1ccccc1)*; ξA = CC(N)C(=O)O
Columns and labels:
[1] = NCI Yeast Anticancer Drug Screen. Data for the rad50 strain (AID 155);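 further: 0% = growth of vehicle-only cultures of the same strain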; conditions: S. cerevisiae rad50 strain growth inhibition; at 50.0 µM; active compounds read high
Method in brief: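 Inhibition values express reduced yeast growth in compound-treated cultures relative to vehicle-treated controls.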

[2] = NCI Yeast Anticancer Drug Screen. Data for the mec2-1 strain (AID 157); conditions: S. cerevisiae mec2-1 strain, at 50.0 µM, active compounds read high
Method in brief: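 Growth inhibition is read against vehicle-treated controls after compound exposure of the mec2-1 yeast strain, which is defective in DNA damage repair or cell cycle control.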

[3] = NCI Yeast Anticancer Drug Screen. Data for the sgs1 mgt1 strain (AID 161);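 further: 0% = growth of cultures given vehicle only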; conditions: S. cerevisiae sgs1 mgt1 strain, at 50.0 µM, active compounds read high
Method in brief: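 Percent growth inhibition was derived by comparing compound-exposed mutant yeast with vehicle-exposed cultures. The strain carries alterations in DNA damage repair.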

[4] = NCI Yeast Anticancer Drug Screen. Data for the cln2 rad14 strain (AID 165);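 further: 0% = growth equal to vehicle treated cultures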; conditions: S. cerevisiae cln2 rad14 strain, at 50.0 µM, active compounds read high
Method in brief: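 Growth inhibition, relative to vehicle-treated controls, is the read-out. The test organism is a yeast strain with defined genetic alterations, cln2 rad14.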

[5] = NCI Yeast Anticancer Drug Screen. Data for the bub3 strain (AID 167); conditions: S. cerevisiae bub3 mutant strain, at 50.0 µM, active compounds read high
Method in brief: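 Steps: expose the mutant yeast strain to compound; grow alongside vehicle-treated cultures; measure growth; express inhibition against the vehicle cultures.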

[6] = NCI Yeast Anticancer Drug Screen. Data for the mlh1 rad18 strain (AID 175); conditions: S. cerevisiae mlh1 rad18 strain growth inhibition; at 50.0 µM; active compounds read high
Method in brief: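 Cells of a genetically altered yeast strain, deficient in DNA damage repair, were treated with compound. Their growth was then compared with that of vehicle-treated cultures to give inhibition.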

Compound	growth inhibition [1]	growth inhibition [2]	growth inhibition [3]	growth inhibition [4]	growth inhibition [5]	growth inhibition [6]
CC(=O)c1cc(C(C)=O)c(CC(=O)C(=O)Nc2cccc(C)c2C)nc1CC(=O)C(=O)Nc1cccc(C)c1C	2.9%	-6.3%	16.5%	-19.2%	-9.6%	-18.5%
C[N+](C)(C)CCc1ccc2ccccc2c1	12.2%	11.8%	9.35%	0.1%	5.7%	12.8%
CN(C)CCSCC(=O)N1c2ccccc2Sc2ccccc21	-7.7%	-8.5%	-5.8%	-41.2%	3%	-4.8%
COC(=O)c1ccccc1N=Cc1cc(Cl)ccc1O	21.5%	23.1%	35.9%	6.1%	19.6%	88.2% (active)
O=C(O)/C(=C\c1ccccc1[N+](=O)[O-])c1ccc(C(F)(F)F)cc1	4%	-15.9%	1.95%	7.1%	10.7%	-18.9%
CC(/C=C/C(=O)c1sc(C(N)=S)nc1C)=C\c1ccccc1	4.55%	-13.1%	-6.8%	10.8%	-5.8%	22.2%
CCCCNCC(=O)O[C@]1(CC)C(=O)OCc2c1cc1n(c2=O)Cc2cc3ccccc3nc2-1	78% (active)	66.8%	49.5%	28.8%	40.2%	62.2%
COc1ccc(C=O)c(C(=O)O)c1OC	-7.7%	-52.9%	-2.8%	17.2%	-20.2%	-3.7%
COc1ccc(NC(=S)N=Nc2c(O)[nH]c3ccccc23)cc1	-43.2%	-50%	-33.9%	-13.8%	-41.4%	-30.6%
O=S1(=O)C2CCC(Br)C1CCC2Br (configuration not stated)	9.65%	13.8%	7.65%	14.2%	-2.65%	10.9%
CC1CCN(C(=O)Nc2ccccc2)CC1	-7.1%	-17.2%	4.9%	-51.3%	-6.05%	-10.7%
CC1(C)COCN1COCCOCN1COCC1(C)C	10.2%	-18%	-1.55%	7.05%	-25.9%	-56.6%
COC(C(N)=O)c1ccccc1 (configuration not stated)	-9.8%	-11.3%	-16.4%	-8%	8.7%	-3.45%
CCOC1=C(C#N)C(=O)NC2OC(CO)C(O)C2O1 (configuration not stated)	11.4%	5.45%	11.6%	-8.95%	17.9%	15.8%
O=NNc1ccc(S(=O)(=O)c2ccccc2)cn1	49.1%	13.9%	-27.9%	12.1%	-26.6%	5.2%
O=C1CSSCC(=O)Nc2ccccc2N1	6.35%	0.5%	-0.2%	16.2%	19.4%	-4%
COC(=O)/C=C(\S/C=C(/c1ccccc1)N1CCn2c(C(=O)c3ccccc3)c(C(=O)OC)c(C(=O)OC)c21)C(=O)OC	27.4%	32.6%	43.8%	11.4%	54.1%	15.2%
CC(=O)Nc1nc(C)c(S(=O)(=O)Cl)s1	27.5%	10.4%	33%	23.2%	14.8%	19.6%
NCc1ccc(O)c(O)c1	-13.9%	19.9%	15.3%	13%	5.6%	10.1%
CCCCOC(=O)CNC(=O)OC(C)(C)C	-4.5%	11.8%	-10.1%	-2.1%	-3.25%	-15.5%
O=C(O)c1c(Br)c(Br)c(Br)c(Br)c1C1c2ccc(O)cc2Oc2cc(O)ccc21	20.4%	25%	35%	-7.75%	-2.6%	26.6%

Compound	growth inhibition [1]	growth inhibition [2]	growth inhibition [3]	growth inhibition [4]	growth inhibition [5]	growth inhibition [6]
OCCN(CCO)c1ncnc2c1ncn2Cc1ccccc1	-7.15%	-7.5%	-7.05%	-42.2%	8.15%	-20.2%
CCc1nnc(CC)n1N1C(=O)CCC1=O	24.1%	28.1%	26.2%	11.1%	24.8%	21.7%
COc1ccc(C[C@@H](C(=O)N[C@@H](C)C(N)=O)N(C)C(=O)[C@@H]2CCCN2C(=O)[C@H](CC(C)C)NC(=O)C(C)NC(=O)OCc2ccccc2)cc1 (some centres not stated) (Cbz-[ξA]LP[NMeY](Me)A-NH2)	29.1%	28.9%	-7.95%	-4%	-38.2%	-44.2%
CN(C)C(=O)Nc1cccc(OC(=O)NC2CC2)c1	4.4%	16.9%	26.9%	-8.35%	19.8%	-4.1%
Brc1cc(Br)cc(-c2nnc(-c3ccc4ccccc4c3)o2)c1	-3.5%	-20.8%	-2.45%	3.25%	3%	4.55%
CCOC(=O)CCCCN(CC)CCCCC(=O)OCC	2.65%	-1.5%	11.1%	-2.25%	16.6%	-19.6%
[N-]=[N+]=Nc1ccccc1C(=O)N1C(=O)c2ccccc2C(=O)N(C(=O)c2ccccc2N=[N+]=[N-])c2ccccc21	1.35%	7.9%	0.8%	0.35%	11.9%	-6.4%
Cc1ccc(S(=O)(=O)N/N=c2/sc3ccccc3n2C)cc1	-35%	-19.1%	-33.5%	-7.85%	-8.2%	-22.3%
OCC(O)C(O)C(O)CN=Cc1ccccc1O (configuration not stated)	-7.45%	-2.25%	10.4%	-7.8%	-1.15%	12.3%
CCCCOC(=O)CC1CCCCC1	-15.3%	-8.95%	-30.8%	-6.1%	-5.6%	-10.2%
C[C@@H]1C[C@@H]2C(=O)N(c3ccccc3)C(=O)[C@@H]2c2[nH]c3ccc(Br)cc3c21	0.2%	-12.6%	15.8%	0.25%	-7.95%	-20.1%
Cc1nc2ccccc2c(=O)n1NC(=S)Nc1cccc(Cl)c1	7.35%	-35.3%	28.1%	-12.8%	-8.2%	-26.8%
CCOC(=O)OC1CCCCC1c1ccccc1 (configuration not stated)	13.7%	-12.9%	-7.15%	-14.9%	-20.1%	-16.2%
COc1ccc2ccc3cccnc3c2n1	45.2%	22.1%	40.9%	-2.35%	26.2%	2%
Brc1ccc(N=C2NN=CC2(c2ccccc2)c2ccccc2)cc1	25.6%	1.75%	6.75%	4.85%	19.6%	-1.15%
O=C(CC(O)(C(F)(F)Cl)C(F)(F)Cl)c1cccc([N+](=O)[O-])c1	77.5% (active)	62%	81.5% (active)	72.5% (active)	61%	95.8% (active)
CCN(CC)CCCNc1ncnc2onc(C)c12	15.3%	15.2%	2.2%	6.15%	1.45%	-9.3%
O=C1c2ccccc2-c2nc(-c3ccncc3)cc3c2c1nc1ccccc13	25.6%	18.4%	27.2%	11.1%	14.1%	34.4%
O=[N+]([O-])c1cccnc1Sc1nc2ccccc2[nH]1	20.2%	17.9%	25.5%	-20.5%	21.8%	6.2%
COC/N=C(\NC#N)NCOC	20.5%	-1%	9.5%	14%	-11.7%	23.2%
CCN(CC)Cc1ccccc1COC(=O)c1ccc(OC)cc1	-0.1%	-3.45%	14.8%	-15.2%	-7.25%	11.3%
